The panel holds about 83,000 compounds, 20% with a hit somewhere; the sample as a whole holds those more often.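 Single-dose data. Exposure time 48 hours. Values below 10 considered active.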 Activity calls are given as the source filed them.

The test system of this experiment is SK-OV-3 ovarian. Briefly: NCI-60 one-dose screen, 48 h (100 = growth as untreated, 0 = no growth, -100 = all killed). The settings on record: 10 µM unless noted.
For the molecule `N=C(N)c1ccc(-c2ccc(-c3ccc(Cl)cc3)o2)nc1`, the growth was -96.7% (active).

Take `NC(=O)c1c(NC(=O)c2ccc(OCC3CCCO3)cc2)sc2c1CCCC2` (stereo not drawn): the growth is 119% (inactive). In the case of `Cc1cc(-c2ccccc2)c(C)n1Cc1ccc(Cl)cc1`, the growth was 62.2% (inactive). With `Clc1cccc(Cl)c1Cn1c(-c2cncs2)nc2ccccc21`, the growth was 96.3% (inactive).

On to `Cc1ccc(Cn2c(-c3nonc3N)nc3ccccc32)cc1`, for which the growth is 80.4% (inactive). Next, `CC/C(=C(\c1ccc(O)cc1)c1ccc(OCCN(C)CCN(C)C(=O)CCC(=O)c2c(C)[nH]c(/C=C3\N=C(c4ccc[nH]4)C=C3OC)c2C)cc1)c1ccccc1`: 111% (inactive). As to `NC(N)=NC(N)=Nc1ccccc1-c1ccccc1`, the growth is 123% (inactive). In the case of `COc1cc(/C=C/C(=O)c2ccc(NC(=O)CN3CCN(c4cc5c(cc4F)c(=O)c(C(=O)O)cn5C4CC4)CC3)cc2)cc(OC)c1OC`, the growth is 33.3% (inactive).

Regarding `COc1ccc(-c2nc(-c3ccccc3)c(-c3ccccc3)n2C2CC2)cc1OC1CCCCC1`, the growth is 89.4% (inactive). Take `CCOC(=O)[C@H](CSSc1ncnc2cc[nH]c12)NC(=O)[C@@H](C)c1ccc2cc(OC)ccc2c1`: the growth was 8.34% (active).

Consider `COC(=O)c1ccc2nc(-c3cc4ccccc4n3C)n(CCCCOc3cc4c(cc3OC)C(=O)N3CCC[C@H]3C=N4)c2c1`, for which the growth is 30.1% (inactive).

In the case of `COc1cc2c(cc1OC)C1(C)N(CC2)C(=O)OC1(C)C` (stereo not drawn), the growth is 107% (inactive). For `CN1CCN(c2ccc3cc(-c4nc5ccccc5[nH]4)c(=O)oc3c2)CC1`, the growth is 101% (inactive).

The values above are taken from PubChem BioAssay (NCI).
